In PubChem BioAssay (Tox21):
Records with an inconclusive call do not appear. Activity calls are given as the source filed them. Unless noted, the call rests on the fitted dose curve; in most records, active means well fitted curve in the direction sought with a large enough effect in the repeat runs; inconclusive means weak or mixed curves; inactive means no such curve, though single readings can be large; an effect the other way counts as inactive or inconclusive.

Columns and labels:
[1] = qHTS assay for small molecule agonists of the p53 signaling pathway (AID 651631; calls by dose curve; further: nearly all actives have a fitted effect of over 15% in size)
Outline: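 p53RE-bla HCT-116 cells; compounds 16 h, 37 °C; LiveBLAzer B/G FRET substrate 2 h RT; fluorescence intensity read-out, qHTS format.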

[2] = qHTS assay for small molecules that induce genotoxicity in human embryonic kidney cells expressing luciferase-tagged ATAD5 (AID 651632); further: nearly all actives have a fitted effect of over 15% in size
Outline: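 Quantitative HTS in HEK293T expressing luciferase-tagged ATAD5, whose levels rise upon DNA damage. Exposure ran 16 hr at 37C and 5% CO2, with luminescence read 30 min after Amplite addition at room temperature.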

[3] = qHTS assay for small molecule agonists of the p53 signaling pathway - cell viability (AID 651633; calls by dose curve;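 further: p53RE-bla HCT reporter cells with a stable beta-lactamase p53 reporter; series mostly up to about 83 µM; nearly all actives have a fitted effect of over 30% in size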)
Outline: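 Viability counter-read: CellTiter-Glo luminescence (30 min, room temperature) in the same p53RE-bla plates. These plates had been exposed to compounds for 16 h at 37 C.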

[4] = qHTS assay for small molecules that induce genotoxicity in human embryonic kidney cells expressing luciferase-tagged ATAD5 - cell viability (AID 651634; calls by dose curve; further: nearly all actives have a fitted effect of over 25% in size)
Outline: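 After 15.5 hr incubation with compound at 37C, 5% CO2, HEK293T ATAD5-luciferase cells received CellTiter-Fluor reagent; fluorescence intensity was quantified following 30 min at 37C.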

[5] = qHTS assay for small molecule disruptors of the mitochondrial membrane potential - cell viability (AID 720634; calls by dose curve;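 further: human HepG2 liver cancer cells; series mostly up to about 83 µM; nearly all actives have a fitted effect of over 20% in size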)
Outline: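 ATP-based luminescent viability readout (CellTiter-Glo, 30 min, room temperature) in HepG2 cells multiplexed with the m-MPI membrane potential dye; compound exposure lasted 1 hr at 37 C.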

[6] = qHTS assay for small molecule disruptors of the mitochondrial membrane potential (AID 720635)
Outline: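 Mitochondrial membrane potential tracked with Mito-MPS dye, red aggregates (ex 540/em 590 nm) against green monomers (ex 490/em 535 nm). Compound treatment 1 hr at 37C, dye 30 min in HepG2.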

[7] = qHTS assay to test for compound auto fluorescence at 590 nm (red) in HepG2 cells (AID 720674)
Outline: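 1 hr compound incubation on HepG2 cells, 37 C, 5% CO2; plate read ex 540 nm / em 590 nm; intensities reported as Rose Bengal sodium equivalents.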

[8] = qHTS assay to test for compound auto fluorescence at 535 nm (green) in HepG2 cells (AID 720675)
[9] = qHTS assay to test for compound auto fluorescence at 460 nm (blue) in HEK293 cells (AID 720678)
Outline: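 Intrinsic compound fluorescence is recorded in live HEK293 cultures after overnight incubation at 37C, 5% CO2, using excitation 405 nm and emission 460 nm. Values are referenced to triamterene.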

[10] = qHTS assay to test for compound auto fluorescence at 590 nm (red) in HEK293 cells (AID 720679)
Outline: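 Red autofluorescence, HEK293 cells: 2,000 cells/well; attach 4-5 hr 37C; add 23 nL cpd or DMSO; incubate o/n 37C 5% CO2; read Ex540/Em590; Rose Bengal sodium reference.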
On the % scale 0 is the no-effect control and ±100 the full control effect.

CC(=O)O[C@H]1C[C@@H]2CC[C@@]1(C)C2(C)C
inactive: outcome [1] | outcome [2] | outcome [3] | Potency [4] | outcome [5] | Potency [6] | outcome [7] | outcome [8] | outcome [9] | outcome [10]

CC(=O)O[C@@H]1CC2CCC1(C)C2(C)C (some centres not stated)
inactive: outcome [1] | outcome [2] | outcome [3] | Potency [4] | outcome [5] | Potency [6] | outcome [8] | outcome [9]

CC(C)COC(=O)c1ccccc1
inactive: outcome [1] | outcome [2] | outcome [3] | Potency [4] | outcome [5] | Potency [6] | outcome [7] | outcome [8] | outcome [9] | outcome [10]

CC(=O)CC(=O)Nc1ccc(C)cc1C
inactive: outcome [1] | outcome [2] | outcome [3] | Potency [4] | outcome [5] | outcome [7] | outcome [8] | outcome [9] | outcome [10]

CCCCCCC1(C)CCC(=O)O1 (configuration not stated)
inactive: outcome [1] | outcome [2] | outcome [3] | Potency [4] | outcome [5] | outcome [7] | outcome [8] | outcome [9] | outcome [10]

CCCCCCCCCCCCCCCCCCOCCO
inactive: outcome [1] | outcome [2] | outcome [3] | Potency [4] | outcome [5] | Potency [6] | fluorescence, relative to Rose Bengal [7] 0.105% [at 18.6 µM] | fluorescence, % of fluorescein control [8] 0.0331% [at 18.6 µM] | fluorescence, % of triamterene [9] -0.176% [at 18.6 µM] | fluorescence, % of fluorescent control [10] -0.175% [at 18.6 µM]

CC(CO)(CO)CO
inactive: outcome [1] | outcome [2] | outcome [3] | Potency [4] | outcome [5] | Potency [6] | outcome [7] | outcome [8] | outcome [9] | outcome [10]

N#CCC(=O)NN
inactive: outcome [1] | outcome [2] | outcome [3] | Potency [4] | outcome [5] | Potency [6] | outcome [7] | outcome [8] | outcome [9] | outcome [10]

O=C(CN1CCNCC1)NC1CCCCC1
inactive: outcome [1] | outcome [2] | outcome [3] | Potency [4] | outcome [5] | Potency [6] | outcome [7] | outcome [8] | outcome [9] | outcome [10]

CCCCOCC(C)O (configuration not stated)
inactive: outcome [1] | outcome [2] | outcome [3] | Potency [4] | outcome [5] | outcome [7] | outcome [8] | outcome [10]

[O]=[Mo](=[O])=[O]
inactive: outcome [1] | outcome [2] | outcome [3] | Potency [4] | outcome [5] | Potency [6] | fluorescence, relative to Rose Bengal [7] -0.0279% [at 18.6 µM] | fluorescence, % of fluorescein control [8] 0.0234% [at 18.6 µM] | fluorescence, % of triamterene [9] 0.132% [at 18.6 µM] | fluorescence, % of fluorescent control [10] 0.419% [at 18.6 µM]

CCO
inactive: outcome [1] | outcome [2] | outcome [3] | Potency [4] | outcome [5] | outcome [7] | outcome [8] | outcome [9] | outcome [10]

O=C(O)CONC(=O)c1ccccc1
inactive: outcome [1] | outcome [2] | outcome [3] | Potency [4] | outcome [5] | outcome [7] | outcome [8] | outcome [9] | outcome [10]

Cc1cccc(Cl)c1
inactive: outcome [1] | outcome [2] | outcome [3] | Potency [4] | outcome [5] | Potency [6] | outcome [7] | outcome [8] | outcome [9] | outcome [10]

COC(=O)/C=C\C(=O)O
inactive: outcome [1] | outcome [2] | outcome [3] | Potency [4] | outcome [5] | Potency [6] | outcome [8] | outcome [9] | outcome [10]

COS(=O)(=O)O
inactive: outcome [1] | outcome [2] | outcome [3] | Potency [4] | outcome [5] | Potency [6] | outcome [7] | outcome [8] | outcome [10]

O=C(NCN1CCOCC1)c1cnccn1
inactive: outcome [1] | outcome [2] | outcome [3] | Potency [4] | outcome [5] | Potency [6] | outcome [7] | outcome [8] | outcome [9] | outcome [10]

CC(C)=CCC[C@@](C)(O)[C@H]1CC=C(C)CC1
inactive: outcome [1] | outcome [2] | outcome [3] | Potency [4] | outcome [5] | Potency [6] | outcome [7] | outcome [8] | outcome [9]

CCc1occc(=O)c1O
inactive: outcome [1] | outcome [2] | outcome [3] | Potency [4] | outcome [5] | outcome [7] | outcome [8] | outcome [10]

CC(C)=CCC/C(C)=C/COC=O
inactive: outcome [1] | outcome [2] | outcome [3] | Potency [4] | outcome [5] | Potency [6] | outcome [7] | outcome [8] | outcome [9] | outcome [10]

CCCC(CC)c1ccccc1 (configuration not stated)
inactive: outcome [1] | outcome [2] | outcome [3] | Potency [4] | outcome [5] | outcome [7] | outcome [8] | outcome [9] | outcome [10]

C/C(CC(C)C)=N\O
inactive: outcome [1] | outcome [2] | outcome [3] | Potency [4] | outcome [5] | Potency [6] | outcome [8] | outcome [9] | outcome [10]

CCOc1cccc(N)c1
inactive: outcome [1] | outcome [2] | outcome [3] | Potency [4] | outcome [5] | Potency [6] | outcome [7] | outcome [8] | outcome [10]

CCCCCCCCCOC(=O)CCCCC(=O)OCCCCCCC
inactive: outcome [1] | outcome [2] | outcome [3] | Potency [4] | outcome [5] | outcome [7] | outcome [8] | outcome [9] | outcome [10]

C[C@@H](O)C(=O)O
inactive: outcome [1] | outcome [2] | outcome [3] | Potency [4] | outcome [5] | outcome [7] | outcome [8] | outcome [9] | outcome [10]
